Assay [1] addresses Mitogen-activated protein kinase 10 (Mus musculus) (UniProt Q61831). The assay is described as follows: JNK3 AlphaScreen Assay (AID 530; active = well fitted curve in either direction with a large enough effect, not every such curve was filed as active;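 also: kinase came from lysate of stimulated human HepG2 cells; signal reports phosphorylation of biotinylated GST-cJun 1-79 at Ser73 with 10 µM ATP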). The settings on record: JNK3 lysate, c-Jun phosphorylation; series mostly up to 57.1 µM. Put shortly:
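qHTS format: compounds tested as titrations against IL-1beta/TNF-alpha-activated HepG2 lysate JNK3 with biotin-GST-cJun substrate and 10 uM ATP at room temperature. Loss of anti-phospho-cJun AlphaScreen signal indicates inhibition.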
(Alpha assays give light when donor and acceptor beads are brought close together.)

The target in assay [2] is Cytochrome P450 3A4 (Homo sapiens) (UniProt P08684). The assay is described as follows: qHTS Assay for Inhibitors and Substrates of Cytochrome P450 3A4 (AID 884). Also: potency is read from the fitted curve at half-maximal effect; nearly all actives have a fitted effect of over 50% in size. The conditions noted are these: recombinant CYP3A4, Luciferin-PPXE luminescence; series mostly up to 57.1 µM. Put shortly:
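20 nM human CYP3A4 with 25 uM Luciferin-PPXE (at KM) in 200 mM KPO4, preincubated 10 min with compound; NADPH regeneration started a 60 min RT reaction. Luciferin detected by luminescence, normalized to 57 uM ketoconazole as full inhibition.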

The target is the same in assay [3]. The assay is described as follows: qHTS Assay for Activators of Cytochrome P450 3A4 (AID 885). Also: nearly all actives have a fitted effect of over 65% in size. The conditions noted are these: recombinant CYP3A4, Luciferin-PPXE luminescence, 60 min; series mostly up to 57.1 µM. The method, boiled down: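 Signal was normalized against complete inhibition by 57 uM ketoconazole. The reaction used 20nM CYP3A4 with 25uM Luciferin-PPXE, 10-min compound preincubation and a 60-min NADPH-supported step at RT.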
In general terms: qHTS replaces the single test concentration by a dilution series.

We go through ten compounds from PubChem BioAssay (NCATS).

Results filed as inconclusive are left out. A call without a number means that no potency is given here. The source made the active and inactive calls. Unless noted, calls follow the shape of the dose curve; as a rule, active = well fitted curve in the direction sought with a large enough effect; inconclusive = small, poorly fitted or top-dose-only effect, or another doubt; inactive = no such curve, though single readings can be large; an effect the other way counts as inactive or inconclusive.

Chain of Cytochrome P450 3A4 (Homo sapiens) (P08684 whole entry, looked up): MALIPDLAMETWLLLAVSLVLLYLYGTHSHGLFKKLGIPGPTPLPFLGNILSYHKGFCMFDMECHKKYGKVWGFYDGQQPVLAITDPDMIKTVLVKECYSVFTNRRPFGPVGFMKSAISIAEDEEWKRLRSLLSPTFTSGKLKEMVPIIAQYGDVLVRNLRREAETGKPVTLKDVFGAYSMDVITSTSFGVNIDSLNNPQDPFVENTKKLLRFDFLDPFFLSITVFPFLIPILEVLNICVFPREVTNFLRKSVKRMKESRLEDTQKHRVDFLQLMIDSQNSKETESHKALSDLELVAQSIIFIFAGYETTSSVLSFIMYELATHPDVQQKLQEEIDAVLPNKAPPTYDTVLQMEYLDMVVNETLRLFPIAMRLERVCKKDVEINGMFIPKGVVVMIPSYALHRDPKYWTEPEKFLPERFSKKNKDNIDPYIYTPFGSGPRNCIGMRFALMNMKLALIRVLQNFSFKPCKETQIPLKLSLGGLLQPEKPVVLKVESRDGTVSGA

As for `CC1(C(=O)NCCCNc2ncc(C(F)(F)F)cc2Cl)C=CC2(CCCCC2)N1C(=O)c1ccccc1` (stereo not given), the call in assay [1] was inactive. For the same compound, the Potency in assay [2] is 7.94 µM (active). Moreover, in assay [3], the Potency entry was “inactive”.
Take `CC1(C(=O)NCc2cc(F)cc(C(F)(F)F)c2)C=CC2(CCCCC2)N1C(=O)c1ccccc1` (stereo not given): the compound was classed as inactive in assay [1]. In assay [2], the Potency was 6.31 µM (active). Moreover, the Potency entry in assay [3] is “inactive”.
`COC(=O)c1ccc(C(NC(=O)OCc2ccccc2)/C(F)=C/[C@@H](C)C(=O)N[C@@H](CO)Cc2ccccc2)cc1` (stereo not given in full): the compound was classed as inactive in assay [1]. Moreover, the Potency in assay [2] was 7.94 µM (active). Also, the Potency entry in assay [3] is “inactive”.
For `COC(=O)c1ccc(C(NC(=O)OCc2ccccc2)/C(C)=C/[C@@H](C)C(=O)NCc2cccnc2)cc1` (stereo not given in full), the result in assay [1] was inactive. In addition, the Potency in assay [2] was 0.794 µM (active). Moreover, the Potency entry in assay [3] was “inactive”.
For the compound `COC(=O)c1ccc(C(NC(=O)OCc2ccccc2)/C(C)=C/[C@@H](C)C(=O)N2CCN(C)CC2)cc1` (stereo not given in full), the result in assay [1] was inactive. Further, in assay [2], the Potency was 1.26 µM (active). In assay [3], the Potency entry is “inactive”.
Turning to `CC(=O)N1CC=CC1(C)C(=O)NCc1cc(F)cc(C(F)(F)F)c1` (stereo not given), the call in assay [1] was inactive. Also, the Potency in assay [2] is 15.8 µM (active). Further, the Potency result in assay [3] was “inactive”.
Regarding `CC(C)NC(=O)[C@@H]1C[C@@]1(C)[C@@H](NC(=O)OCc1ccccc1)c1ccccc1`, the compound was called inactive in assay [1]. In assay [2], the Potency was 10 µM (active). Besides, the Potency entry in assay [3] was “inactive”.
As to `CC(=O)N1[C@H](Cc2ccccc2)C=C[C@]1(C)C(=O)NCc1ccc(C)o1`, in assay [1], the call was inactive. Also, the Potency in assay [2] was 7.94 µM (active). In addition, the Potency entry in assay [3] was “inactive”.
In the case of `CN(C)c1ccc(CNC(=O)C2(C)C=CCN2C(=O)c2ccccc2)cc1` (stereo not given), the outcome in assay [1] was inactive. In addition, the Potency in assay [2] was 10 µM (active). Further, the Potency result in assay [3] was “inactive”.
As to `CCCCCCN(C(=O)CCCCCN1C(=O)NC(c2ccc(C(C)(C)C)cc2)C(C(=O)OCc2ccccc2)=C1C)C(C(=O)NCCCC)c1ccc(OCC(=O)OC)c(C(=O)OC)c1` (stereo not given), in assay [1], the compound was classed as inactive. In assay [2], the Potency is 1.26 µM (active). For the same compound, in assay [3], the Potency entry was “inactive”.
